Data: the supplement of paper PMC12282887
± gives the standard deviation of the averaged measurements.

Assays:
Experiment in all cases: promoter activity interaction Z-score (Lux/OD deviation from empty-vector control); higher = stronger promoter induction by the compound
[1] = tested on: E. coli BW25113 acrABp lux reporter
How it was run: (§1)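 E. coli BW25113, as wild type or one of three single-gene deletion strains, carried low-copy luxCDABE promoter reporters and grew in 40 µl LB Lennox in 384-well plates at 37°C, with OD600 and luminescence read every 30 min for 12 h. Each compound was run at four 1:2 dilutions in biological duplicates, integration spanned 0–8 h for wild type and 1–9 h for deletion strains, and wells under 10% of the median growth value were dropped. The score is the Z-transformed residual of growth-normalised luminescence fitted against a control.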

[2] = tested on: E. coli BW25113 marRABp lux reporter
How it was run: as §1

[3] = tested on: E. coli BW25113 micFp lux reporter
How it was run: as §1

[4] = tested on: E. coli BW25113 ompFp lux reporter
How it was run: as §1

[5] = tested on: E. coli BW25113 robp lux reporter
How it was run: as §1

[6] = tested on: E. coli BW25113 soxSp lux reporter
How it was run: as §1

[7] = tested on: E. coli BW25113 tolCp lux reporter
How it was run: as §1

[8] = 1.9 µg/ml, genetic background: wild type
[9] = 1.9 µg/ml, genetic background: ΔmarA
[10] = 1.9 µg/ml, genetic background: Δrob
[11] = 1.9 µg/ml, genetic background: ΔsoxS
[12] = 3.7 µg/ml, genetic background: wild type
[13] = 3.7 µg/ml, genetic background: ΔmarA
[14] = 3.7 µg/ml, genetic background: Δrob
[15] = 3.7 µg/ml, genetic background: ΔsoxS
[16] = 7.4 µg/ml, genetic background: wild type
[17] = 7.4 µg/ml, genetic background: ΔmarA
[18] = 7.4 µg/ml, genetic background: Δrob
[19] = 7.4 µg/ml, genetic background: ΔsoxS
[20] = 0.011 µg/ml, genetic background: wild type
[21] = 0.011 µg/ml, genetic background: ΔmarA
[22] = 0.011 µg/ml, genetic background: Δrob
[23] = 0.011 µg/ml, genetic background: ΔsoxS
[24] = 0.022 µg/ml, genetic background: wild type
[25] = 0.022 µg/ml, genetic background: ΔmarA
[26] = 0.022 µg/ml, genetic background: Δrob
[27] = 0.022 µg/ml, genetic background: ΔsoxS
[28] = 0.044 µg/ml, genetic background: wild type
[29] = 0.044 µg/ml, genetic background: ΔmarA
[30] = 0.044 µg/ml, genetic background: Δrob
[31] = 0.044 µg/ml, genetic background: ΔsoxS

Compound: CCCCCCCCCCCCC[N+](C)(C)Cc1ccccc1 [Benzalkonium]
- promoter activity interaction Z-score [1, 8]: -0.513 ± 0.068
- promoter activity interaction Z-score [1, 9]: -0.237 ± 0.34
- promoter activity interaction Z-score [1, 10]: -0.388 ± 0.4
- promoter activity interaction Z-score [1, 11]: 0.294 ± 0.89
- promoter activity interaction Z-score [1, 12]: -0.16 ± 0.06
- promoter activity interaction Z-score [1, 13]: -0.795 ± 0.15
- promoter activity interaction Z-score [1, 14]: -0.554 ± 0.18
- promoter activity interaction Z-score [1, 15]: 0.231 ± 0.94
- promoter activity interaction Z-score [1, 16]: -0.426 ± 0.23
- promoter activity interaction Z-score [1, 17]: -0.878 ± 0.33
- promoter activity interaction Z-score [1, 18]: -0.727 ± 0.24
- promoter activity interaction Z-score [1, 19]: 0.0433 ± 0.71
- promoter activity interaction Z-score [2, 8]: -0.577 ± 0.068
- promoter activity interaction Z-score [2, 9]: 0.106 ± 0.047
- promoter activity interaction Z-score [2, 10]: -0.463 ± 0.11
- promoter activity interaction Z-score [2, 11]: -0.158 ± 0.0077
- promoter activity interaction Z-score [2, 12]: -0.168 ± 0.0038
- promoter activity interaction Z-score [2, 13]: -0.194 ± 0.23
- promoter activity interaction Z-score [2, 14]: -0.586 ± 0.14
- promoter activity interaction Z-score [2, 15]: -0.214 ± 0.035
- promoter activity interaction Z-score [2, 16]: -0.235 ± 0.61
- promoter activity interaction Z-score [2, 17]: -0.581 ± 0.057
- promoter activity interaction Z-score [2, 18]: -0.529 ± 0.065
- promoter activity interaction Z-score [2, 19]: -0.255 ± 0.23
- promoter activity interaction Z-score [3, 8]: -0.76 ± 0.023
- promoter activity interaction Z-score [3, 9]: 0.0652 ± 0.0013
- promoter activity interaction Z-score [3, 10]: 0.0861 ± 0.12
- promoter activity interaction Z-score [3, 11]: 0.559 ± 0.1
- promoter activity interaction Z-score [3, 12]: -0.0239 ± 0.31
- promoter activity interaction Z-score [3, 13]: 0.0187 ± 0.025
- promoter activity interaction Z-score [3, 14]: -0.0547 ± 0.088
- promoter activity interaction Z-score [3, 15]: 0.312 ± 0.19
- promoter activity interaction Z-score [3, 16]: -0.0221 ± 0.06
- promoter activity interaction Z-score [3, 17]: 0.112 ± 0.063
- promoter activity interaction Z-score [3, 18]: -0.178 ± 0.013
- promoter activity interaction Z-score [3, 19]: 0.584 ± 0.26
- promoter activity interaction Z-score [4, 8]: -0.908 ± 0.23
- promoter activity interaction Z-score [4, 9]: -0.356 ± 0.42
- promoter activity interaction Z-score [4, 10]: -1.25 ± 0.58
- promoter activity interaction Z-score [4, 11]: -0.386 ± 0.51
- promoter activity interaction Z-score [4, 12]: -0.513 ± 0.059
- promoter activity interaction Z-score [4, 13]: -0.652 ± 0.036
- promoter activity interaction Z-score [4, 14]: -1.38 ± 0.51
- promoter activity interaction Z-score [4, 15]: -0.498 ± 0.53
- promoter activity interaction Z-score [4, 16]: -0.731 ± 0.65
- promoter activity interaction Z-score [4, 17]: -1.05 ± 0.44
- promoter activity interaction Z-score [4, 18]: -1.75 ± 0.21
- promoter activity interaction Z-score [4, 19]: -0.339 ± 0.55
- promoter activity interaction Z-score [5, 8]: -1.53 ± 0.13
- promoter activity interaction Z-score [5, 9]: -0.233 ± 0.25
- promoter activity interaction Z-score [5, 10]: -0.222 ± 1.1
- promoter activity interaction Z-score [5, 11]: -0.27 ± 0.21
- promoter activity interaction Z-score [5, 12]: -0.668 ± 0.089
- promoter activity interaction Z-score [5, 13]: -0.453 ± 0.016
- promoter activity interaction Z-score [5, 14]: -0.648 ± 0.67
- promoter activity interaction Z-score [5, 15]: -0.627 ± 0.58
- promoter activity interaction Z-score [5, 16]: -0.364 ± 0.19
- promoter activity interaction Z-score [5, 17]: -0.432 ± 0.13
- promoter activity interaction Z-score [5, 18]: -0.777 ± 0.35
- promoter activity interaction Z-score [5, 19]: -0.0429 ± 0.032
- promoter activity interaction Z-score [6, 8]: -0.311 ± 0.12
- promoter activity interaction Z-score [6, 9]: 0.435 ± 0.12
- promoter activity interaction Z-score [6, 10]: 0.153 ± 0.081
- promoter activity interaction Z-score [6, 11]: 0.8 ± 0.97
- promoter activity interaction Z-score [6, 12]: -0.00893 ± 0.087
- promoter activity interaction Z-score [6, 13]: 0.517 ± 0.017
- promoter activity interaction Z-score [6, 14]: -0.0801 ± 0.15
- promoter activity interaction Z-score [6, 15]: 0.388 ± 0.66
- promoter activity interaction Z-score [6, 16]: -0.156 ± 0.16
- promoter activity interaction Z-score [6, 17]: 0.256 ± 0.12
- promoter activity interaction Z-score [6, 18]: -0.261 ± 0.034
- promoter activity interaction Z-score [6, 19]: 0.23 ± 0.41
- promoter activity interaction Z-score [7, 8]: -0.208 ± 0.53
- promoter activity interaction Z-score [7, 9]: 1.08 ± 0.12
- promoter activity interaction Z-score [7, 10]: 1.06 ± 0.98
- promoter activity interaction Z-score [7, 11]: 0.966 ± 0.54
- promoter activity interaction Z-score [7, 12]: -0.106 ± 0.92
- promoter activity interaction Z-score [7, 13]: 1.89 ± 1.1
- promoter activity interaction Z-score [7, 14]: -0.289 ± 0.39
- promoter activity interaction Z-score [7, 15]: 0.246 ± 0.11
- promoter activity interaction Z-score [7, 16]: 0.0455 ± 1.8
- promoter activity interaction Z-score [7, 17]: 0.506 ± 0.55
- promoter activity interaction Z-score [7, 18]: -0.0996 ± 0.22
- promoter activity interaction Z-score [7, 19]: 1.32 ± 2
- promoter activity interaction Z-score ([7]; 14.9 µg/ml, genetic background: ΔsoxS): 1.08 ± 0.5

Compound: C[C@@H](O)[C@H]1C(=O)N2C(C(=O)O)=C(S[C@@H]3CN[C@H](C(=O)N(C)C)C3)[C@H](C)[C@H]12 [Meropenem]
- promoter activity interaction Z-score [1, 20]: -0.325 ± 0.13
- promoter activity interaction Z-score [1, 21]: -0.25 ± 1.2
- promoter activity interaction Z-score [1, 22]: -0.499 ± 0.11
- promoter activity interaction Z-score [1, 23]: -0.443 ± 0.38
- promoter activity interaction Z-score [1, 24]: -0.443 ± 0.2
- promoter activity interaction Z-score [1, 25]: 0.239 ± 0.72
- promoter activity interaction Z-score [1, 26]: -0.429 ± 0.27
- promoter activity interaction Z-score [1, 27]: -0.714 ± 0.56
- promoter activity interaction Z-score [1, 28]: -0.272 ± 0.31
- promoter activity interaction Z-score [1, 29]: -0.463 ± 0.48
- promoter activity interaction Z-score [1, 30]: -0.0657
- promoter activity interaction Z-score [1, 31]: -1.05 ± 0.84
- promoter activity interaction Z-score [3, 20]: -0.112 ± 0.01
- promoter activity interaction Z-score [3, 21]: 0.0252 ± 0.018
- promoter activity interaction Z-score [3, 22]: -0.116 ± 0.077
- promoter activity interaction Z-score [3, 23]: -0.229 ± 0.14
- promoter activity interaction Z-score [3, 24]: 0.415 ± 0.16
- promoter activity interaction Z-score [3, 25]: -0.0395 ± 0.041
- promoter activity interaction Z-score [3, 26]: 0.325 ± 0.09
- promoter activity interaction Z-score [3, 27]: 0.0746 ± 0.14
- promoter activity interaction Z-score [3, 28]: -0.67 ± 0.27
- promoter activity interaction Z-score [3, 29]: -0.111 ± 0.099
- promoter activity interaction Z-score [3, 30]: -0.153 ± 0.23
- promoter activity interaction Z-score [3, 31]: 0.149 ± 0.13
- promoter activity interaction Z-score [4, 20]: -0.54 ± 0.28
- promoter activity interaction Z-score [4, 21]: -0.583 ± 0.092
- promoter activity interaction Z-score [4, 22]: -0.754 ± 0.17
- promoter activity interaction Z-score [4, 23]: -0.418 ± 0.015
- promoter activity interaction Z-score [4, 24]: -0.588 ± 0.17
- promoter activity interaction Z-score [4, 25]: -0.0893 ± 0.4
- promoter activity interaction Z-score [4, 26]: -0.761 ± 1
- promoter activity interaction Z-score [4, 27]: 0.398 ± 0.68
- promoter activity interaction Z-score [4, 28]: -2.42 ± 0.71
- promoter activity interaction Z-score [4, 29]: -1.11 ± 1.2
- promoter activity interaction Z-score [4, 30]: -3.33
- promoter activity interaction Z-score [4, 31]: -0.548 ± 0.013
- promoter activity interaction Z-score [5, 20]: 0.101 ± 0.27
- promoter activity interaction Z-score [5, 21]: -0.585 ± 0.075
- promoter activity interaction Z-score [5, 22]: -0.128 ± 0.22
- promoter activity interaction Z-score [5, 23]: -0.321 ± 0.77
- promoter activity interaction Z-score [5, 24]: -0.965 ± 0.67
- promoter activity interaction Z-score [5, 25]: 0.101 ± 0.13
- promoter activity interaction Z-score [5, 26]: -0.78 ± 0.081
- promoter activity interaction Z-score [5, 27]: 0.872 ± 0.96
- promoter activity interaction Z-score [5, 28]: -1.9
- promoter activity interaction Z-score [5, 29]: -1.13 ± 0.46
- promoter activity interaction Z-score [5, 30]: -2.08 ± 0.078
- promoter activity interaction Z-score [5, 31]: -1.54 ± 0.12
- promoter activity interaction Z-score [6, 20]: -0.0716 ± 0.075
- promoter activity interaction Z-score [6, 21]: -0.0983 ± 0.033
- promoter activity interaction Z-score [6, 22]: -0.37 ± 0.018
- promoter activity interaction Z-score [6, 23]: 0.00722 ± 0.14
- promoter activity interaction Z-score [6, 24]: -0.334 ± 0.51
- promoter activity interaction Z-score [6, 25]: -0.124 ± 0.17
- promoter activity interaction Z-score [6, 26]: -0.218 ± 0.073
- promoter activity interaction Z-score [6, 27]: 0.588 ± 0.26
- promoter activity interaction Z-score [6, 29]: -1.21
- promoter activity interaction Z-score [6, 30]: -0.982 ± 0.23
- promoter activity interaction Z-score [6, 31]: 0.387 ± 0.062
- promoter activity interaction Z-score [7, 20]: -0.834 ± 0.2
- promoter activity interaction Z-score [7, 21]: -1.09 ± 0.39
- promoter activity interaction Z-score [7, 22]: -0.937 ± 0.21
- promoter activity interaction Z-score [7, 23]: -0.582 ± 0.57
- promoter activity interaction Z-score [7, 24]: -0.873 ± 0.14
- promoter activity interaction Z-score [7, 25]: -0.075 ± 1
- promoter activity interaction Z-score [7, 26]: -1.42 ± 0.33
- promoter activity interaction Z-score [7, 27]: -0.223 ± 0.39
- promoter activity interaction Z-score [7, 28]: -1.14
- promoter activity interaction Z-score [7, 29]: -0.703
- promoter activity interaction Z-score [7, 30]: -1.44 ± 0.34
- promoter activity interaction Z-score [7, 31]: 0.705
